Measured values: PubChem BioAssay (NCATS)
Results filed as inconclusive are left out. Active and inactive are the calls of the source. The call rests on the fitted dose curve; in most records, active means well fitted inhibition curve with a large enough effect; inconclusive means small, poorly fitted or top-dose-only effect; inactive means flat fitted curve, though single readings scatter.

Target: Calcium and integrin-binding protein 1 (Homo sapiens) (UniProt Q99828)
Assay: Primary qHTS for Identification of Calcium Integrin Binding Protein 1 (CIB1) Competitor (AID 1508620);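 on activity change, negative = inhibition: GST tagged CIB1 binding a fluorescein labelled alphaIIb integrin peptide tracer; top concentration of the series differs between compounds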
Details: CIB1-GST / FITC-alphaIIb peptide fluorescence polarization; series mostly up to 114 µM; activity change, negative = inhibition: at the top concentration
How it was run: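 Fluorescence polarization competition: CIB1-GST (1 uM final) preincubated with compound 15 min at room temperature, then FITC-labeled alphaIIb peptide (100 nM final) added for another 15 min. Polarization read at Ex 480/Em 540.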
On the % scale 0 is the no-effect control and ±100 the full control effect; potency means the concentration at half of the fitted maximal effect.

Sequence of Calcium and integrin-binding protein 1 (Homo sapiens) (Q99828 whole entry, looked up): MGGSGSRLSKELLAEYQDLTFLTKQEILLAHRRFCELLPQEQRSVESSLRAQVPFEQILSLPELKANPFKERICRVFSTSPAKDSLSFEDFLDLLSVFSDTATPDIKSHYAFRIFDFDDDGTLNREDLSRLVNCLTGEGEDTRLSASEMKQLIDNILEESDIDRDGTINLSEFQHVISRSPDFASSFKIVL

With O=S(=O)(c1ccc2c(c1)OCCO2)C1CCN(S(=O)(=O)c2c(F)cccc2F)CC1 as the compound, how does the “activity change, negative = inhibition” value read?
The value was -1.55% (inactive).

Cc1ccc(OCCn2c(CCNC(=O)c3ccccc3[N+](=O)[O-])nc3ccccc32)cc1 was tested. Which “activity change, negative = inhibition” value did it give?
The value was 7.44% (inactive).

With CC1(C)CCC(C)(C)c2cc([S+](=O)([O-])N3CCN([S+](=O)([O-])c4c(F)cccc4F)CC3)ccc21 as the compound, how does the “activity change, negative = inhibition” value read?
Its value is -1.81% (inactive).

With COc1ccc(C2=Nn3c(nnc3-c3cccc(OC)c3)SC2)cc1 as the compound, how does the “activity change, negative = inhibition” value read?
The value was 2.19% (inactive).

Which “activity change, negative = inhibition” value does the source give for Cc1cc(C)n2ncc(C(=O)Nc3cccc(C(F)(F)F)c3)c2n1 here?
The value was -1.6% (inactive).

Which “activity change, negative = inhibition” value does the source give for O=C(Nc1cccc(-c2nn3c(=O)cc(N4CCNCC4)nc3s2)c1)c1ccncc1 here?
Its value is 4.17% (inactive).

How did the “activity change, negative = inhibition” value turn out when COc1ccc(C(=O)O)cc1COc1ccc(NC(C)=O)cc1 was run?
The value was -8.26% (inactive).

With Cc1ccc(NS(=O)(=O)c2ccc3c(c2)CCCC(=O)N3)cc1C as the compound, how does the “activity change, negative = inhibition” value read?
The value was 1.81% (inactive).

For Cc1ccc2nc3sc(C(=O)NCCCN(C)C)cc3cc2c1, which “activity change, negative = inhibition” value is on record?
The value was 4.79% (inactive).

Which “activity change, negative = inhibition” value does the source give for O=C(NC1CCCc2c1cnn2-c1ccc(F)cc1F)c1ccncc1 (centres undefined) here?
Its value is 3.27% (inactive).

With O=C1NS(=O)(=O)c2cc(Cl)ccc21 as the compound, how does the “activity change, negative = inhibition” value read?
Its value is -0.262% (inactive).

Which “activity change, negative = inhibition” value does the source give for O=C(Nc1ccc(-c2nc3ccccc3[nH]2)cc1)Nc1ccc2occc2c1 here?
The value was -1.67% (inactive).

How did the “activity change, negative = inhibition” value turn out when COc1ccc(CCNC(=O)Cn2nc(-c3ccc(C)cc3)ccc2=O)cc1OC was run?
Its value is -2.76% (inactive).

Which “activity change, negative = inhibition” value does the source give for CC(C)(C)Cc1nnc(NC(=O)CSc2ccccc2)s1 here?
The value was 1.62% (inactive).

How did the “activity change, negative = inhibition” value turn out when CCc1ccc(NC(=O)c2cnn3c(C)cc(C)nc23)cc1 was run?
Its value is -4.12% (inactive).

How did the “activity change, negative = inhibition” value turn out when COc1ccc(C2Nc3ccccc3C(=O)N2Cc2ccccc2C)cc1COc1ccc(NC(C)=O)cc1 (centres undefined) was run?
The value was 4.5% (inactive).

How did the “activity change, negative = inhibition” value turn out when CC(=O)Nc1sc2c(c1-c1nc3ccccc3s1)CCN(C(C)=O)C2 was run?
The value was -17.1% (inactive).

With CCc1nnc(-c2cnn(C)c2N)n1CCCn1ccnc1 as the compound, how does the “activity change, negative = inhibition” value read?
The value was -0.903% (inactive).

For c1nc(NCc2ccc3c(c2)OCO3)c2cc(-c3ccc4c(c3)OCCO4)ccc2n1, which “activity change, negative = inhibition” value is on record?
The value was -4.21% (inactive).

Which “activity change, negative = inhibition” value does the source give for CC(C)Oc1ccc(C(=O)Nc2ccc(-c3nc4ccccc4[nH]3)cc2)cc1 here?
The value was -1.55% (inactive).

Which “activity change, negative = inhibition” value does the source give for CCOC(=O)c1ccc(-c2ccc3ncnc(NCc4ncc[nH]4)c3c2)o1 here?
Its value is -5.02% (inactive).

For COc1ccc(C2Nc3ccccc3C(=O)N2Cc2ccccc2OC)cc1COc1ccc(NC(C)=O)cc1 (centres undefined), which “activity change, negative = inhibition” value is on record?
Its value is 2.01% (inactive).

For CC(=O)Nc1sc2c(c1-c1nc3ccccc3o1)CCN(C(C)C)C2, which Potency is on record?
Its Potency is 50.1 µM (active).

For CCCCn1cnc2cc(C(=O)N3CCCCC3)ccc21, which “activity change, negative = inhibition” value is on record?
Its value is -5.51% (inactive).
